Rows were chosen to be rich in hits. Some 4.8% of all compounds tested hit in one or more screens of this group.
APP 5'UTR act: activates APP 5'UTR luciferase reporter. SH-SY5Y APP 5'UTR luciferase reporter, luminescence; zero percent = DMSO vehicle wells. activation, % at 2 µM. actives 1% (n = 190,000). AID 1276;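 active = activation above a set limit, based on mean plus 3 SD of controls, cut at about 140% in these data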
STAT1 activator: activators of IFN-gamma induced STAT1 signaling; activation (% of control), % at 5.5 µM; actives 2.6% (n = 200,000); NIH 3T3 STAT1-luciferase reporter, luminescence; 100% = IFN-gamma alone, no compound; AID 932;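 active = activation above the screen-wide mean activation plus 3 SD, cut at about 130% in these data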
NF-kB expr up: raises NF-kB expression in human neuronal cells. fold change at 12.5 µM. actives 1.6% (n = 190,000). NF-kB reporter expression; hits give high values. AID 1239; in the data active = fold change above about 3.3
Hsp70 activator: switches on Hsp70 transcription | activation, % at 10 µM | HeLa Hsp70 promoter luciferase reporter, luminescence; scaled: vehicle 0, proteasome-inhibitor control 100% | actives 0.04% (n = 200,000);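 active = activation above the mean across all tested compounds plus 3 SD, cutoff set per campaign, cut at about 5.5% in these data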
APP 5UTR inh: APP translation inhibition; AID 1285; actives 0.82% (n = 190,000); SH-SY5Y APP 5'UTR-luciferase reporter, luminescence; inhibition, % at 2 µM;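 active = inhibition above a set limit, derived from the sample mean plus 3 SD, cut at about 45% in these data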
Wee1 stabilizer: inhibitors of human Wee1 degradation | reporter increase, % at 5 µM | HeLa Luc-Wee1K328M stability, luciferase luminescence; 100% = proteasome inhibitor MG132 effect | P30291 | actives 1.2% (n = 220,000);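 active = activation above the mean of all tested compounds plus 3 SD, set per screening run, cut at about 8.8% in these data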;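 also: cells exposed to compound for 20 h before luminescence read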
Target sequence (P30291 whole entry K328M): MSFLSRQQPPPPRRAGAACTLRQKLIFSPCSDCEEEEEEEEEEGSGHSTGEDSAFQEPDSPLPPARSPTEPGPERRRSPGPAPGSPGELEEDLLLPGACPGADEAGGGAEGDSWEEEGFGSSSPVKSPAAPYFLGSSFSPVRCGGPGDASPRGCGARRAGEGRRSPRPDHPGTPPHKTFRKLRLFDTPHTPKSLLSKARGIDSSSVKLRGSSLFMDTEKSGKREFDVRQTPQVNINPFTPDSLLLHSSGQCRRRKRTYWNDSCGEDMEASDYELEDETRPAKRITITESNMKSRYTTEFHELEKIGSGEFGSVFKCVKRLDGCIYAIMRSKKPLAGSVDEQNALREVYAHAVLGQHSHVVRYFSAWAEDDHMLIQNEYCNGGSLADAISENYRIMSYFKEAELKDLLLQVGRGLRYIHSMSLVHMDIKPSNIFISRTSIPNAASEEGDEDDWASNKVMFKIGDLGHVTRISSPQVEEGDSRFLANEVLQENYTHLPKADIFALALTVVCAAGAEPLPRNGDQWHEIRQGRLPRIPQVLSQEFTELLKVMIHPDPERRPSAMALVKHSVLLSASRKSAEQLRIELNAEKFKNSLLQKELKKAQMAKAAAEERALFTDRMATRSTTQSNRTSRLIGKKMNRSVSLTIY
A number is an active result; i = inactive; nt = no result shown.

SMILES	APP 5'UTR act	STAT1 activator	NF-kB expr up	Hsp70 activator	APP 5UTR inh	Wee1 stabilizer
COc1cccc2sc(Nc3nc(-c4cc5ccccc5oc4=O)cs3)nc12	i	i	i	i	91.3	i
OCCN1CCN(Cc2cc(Br)cc(Br)c2O)CC1	i	i	i	i	i	i
Cn1c(CNc2nc3ccccc3n2C)nc2ccccc21	i	i	i	i	i	i
CC(=O)Nc1cccc(-c2cn3ccc(C)cc3n2)c1	i	129	4.2	i	i	i
CCOC(=O)c1ccc(NC(=O)Cn2ncc(Cl)c(Cl)c2=O)cc1	i	i	i	5.8	96	i
Cc1nn(C)cc1/C=C/C(=O)c1ccc(O)cc1	i	i	i	i	i	i
CCCCn1c(=N)n(CC(=O)c2ccc(Br)s2)c2ccccc21	nt	nt	nt	nt	nt	i
O=S(=O)([N-]c1nc2ccccc2nc1-[n+]1ccc(-c2ccncc2)cc1)c1ccccc1	i	129.1	i	i	i	i
Cc1ccc(/C=N/c2sc3c(c2C#N)CCCCC3)o1	i	139	i	i	i	i
O=C(NC(=S)Nc1ccc(S(=O)(=O)N2CCCCC2)cc1)c1ccc(Cl)cc1	i	i	i	i	i	i
Cc1ccccc1N1OC2C(=O)N(c3ccc(F)cc3)C(=O)C2C1c1ccccn1 (configuration not stated)	i	i	i	i	i	i
CC(C)Cc1nc(S(=O)(=O)c2ccc(Cl)cc2)c(N2CCOCC2)o1	i	i	i	i	i	i
O=C(Nc1cccc(-c2nnc(-c3ccccc3)o2)c1)C1CCCCC1	i	141	i	i	i	i
O=C(COc1ncnc2ccccc12)c1ccc2c(c1)OCCO2	171	142	3.8	i	i	i
O=C(c1ccc(-n2cnnn2)cc1)N1CCOCC1	i	i	i	i	i	i
CC(C)(C)OC(=O)NCC(=O)Oc1cc2oc(=O)cc(-c3ccccc3)c2cc1Cl	i	i	i	i	i	i
CC(=O)/C(=C\N(C)C)Sc1ccc(C)cc1	nt	nt	nt	nt	nt	i
COc1ccccc1NC(=O)/C(C#N)=C/C=C/c1ccco1	i	i	i	i	87.6	i
c1ccc2oc(-c3csc(N4CCOCC4)n3)cc2c1	138	i	5.8	i	i	i
O=C(Nc1ccc(NC(=O)c2cc3ccccc3o2)cc1)c1ccc2c(c1)OCCO2	i	i	i	i	67	i
Cc1ccc(/C=C/C(=O)Nc2nc3ccccc3[nH]2)cc1	180	129	i	i	i	i
CNc1nnc(-c2cc3ccccc3oc2=O)s1	i	142.7	i	i	i	i
Cc1ccc(-n2cnc3cc(NCc4cccs4)ccc32)cc1	i	i	i	i	i	i
COc1ccc(OC)c(S(=O)(=O)Nc2cc(OC)c(Cl)cc2OC)c1	i	i	i	i	i	i
CC(C)c1ccc(Nc2ncccc2C(=O)O)cc1	140	143	i	i	i	i
SMILES	APP 5'UTR act	STAT1 activator	NF-kB expr up	Hsp70 activator	APP 5UTR inh	Wee1 stabilizer
Cc1nn(CC(=O)c2ccc(Br)s2)c(C)c1[N+](=O)[O-]	nt	nt	nt	nt	nt	i
Cc1csc(SCc2nnc(-c3ccccc3Br)o2)n1	185	134	5.4	i	i	i
Cn1c(-c2ccccc2)cc2c3no[n+]([O-])c3ccc21	i	130	i	i	i	i
CC(C)c1ccc(/C=C/C(=O)Nc2nncs2)cc1	i	145	7	i	i	9.5
COc1ccc(-[n+]2c(C)cc(/C=C3\Sc4ccccc4N3C)cc2C)cc1	i	i	5.4	i	83	i
CCc1nnc(NC(=O)CCC(=O)N2CCCC2)s1	i	i	i	i	i	i
CC(Oc1ccc(Cl)cc1Cl)c1nc(-c2ccc(NC(=O)c3ccccn3)cc2)no1 (configuration not stated)	147	129	i	i	i	i
O=C(CN1CCC(NC(=O)c2ccco2)CC1)Nc1cccc2ccccc12	i	i	i	i	i	i
COC(=O)c1ccc(/C=N/Nc2nc3ccccc3[nH]2)cc1	i	138	i	i	i	i
CC(CCN(C)C)OC(=O)c1ccc(C(C)c2ccccc2)o1 (configuration not stated)	i	i	i	i	i	i
Cc1nc(N2CCCCC2)c2c(-c3cccs3)csc2n1	i	i	7.8	i	i	i
COc1cccc(C(=O)Nc2ccccc2F)c1	i	132	i	i	i	i
Cc1occc1C(=O)NNC(=O)c1cccc(F)c1	i	i	i	i	i	i
Cc1ccc(C(=O)c2sc3nc4c(cc3c2N)CCC4)cc1	192	i	i	i	i	i
Cc1ccc(C(=O)c2cc([N+](=O)[O-])ccc2N2CCOCC2)cc1	i	i	i	i	93	i
CC1CCc2c(sc3ncn(CCO)c(=O)c23)C1 (configuration not stated)	i	137.5	i	i	i	i
COC(=O)c1ccc(SCc2cnc(Cl)s2)cc1	i	i	i	i	i	i
O=C(N/N=C/c1ccsc1)c1cc(-c2ccncc2)nc2ccccc12	i	i	i	i	60	i
O=C1/C(=C\c2ccccc2)CCc2c1[nH]c1ccccc21	161.8	141.4	4.67	i	i	i
O=C(CNc1cc(S(=O)(=O)N2CCCC2)ccc1OCC(F)(F)F)Nc1cc(Cl)cc(Cl)c1	i	i	i	i	i	i
CC1(C)CC(=O)C2=C(C1)OC1=C(C(=O)CC(C)(C)C1)C2c1ccc(O)c([N+](=O)[O-])c1	i	i	i	i	i	i
CN(C)c1ccc(C(=S)NC2CCCCC2)cc1	i	132	3.4	i	i	10
CC(=O)Cn1nnc2sc(-c3ccccc3)cc2c1=O	i	146	i	i	i	i
CCOc1ccc(-n2nnnc2-c2nc3ccccc3s2)cc1	i	140	i	i	i	i
Cc1cc(C)c2c3c(sc2n1)C(=O)N(c1ccccc1C)CC(=O)N3	nt	nt	nt	nt	nt	9.5
SMILES	APP 5'UTR act	STAT1 activator	NF-kB expr up	Hsp70 activator	APP 5UTR inh	Wee1 stabilizer
O=C1N=C2N(CCN3CCCCC3)c3ccccc3N2/C1=C\c1ccc([N+](=O)[O-])o1	i	i	i	i	96	i
O=C(Oc1ccc(-c2ccccc2)cc1)N1CCOCC1	i	137	i	i	i	i
Cc1ccc2oc(-c3ccccc3)c(C(=O)O)c(=O)c2c1	166.1	i	4.03	i	i	i
CCOC(=O)c1c(C)c(C(=O)Nc2ccc3c(c2)OCCO3)c(C)n1C	i	i	i	i	i	9.2
O=C(OCc1ccc([N+](=O)[O-])cc1)c1ccc2ccccc2n1	nt	nt	nt	nt	nt	i
CN(C)c1ccc(-c2nc3ccccc3n2C)cc1	i	i	i	i	i	i
Cc1ccc(C)c(-n2c3nc(=O)[nH]c(=O)c-3cc3cc([N+](=O)[O-])ccc32)c1	i	i	i	i	91	i
COc1ccc(C2NCCc3cc(OC)c(OC)cc32)cc1OC (configuration not stated)	i	i	i	i	59	i
